High-throughput results deposited in PubChem by National Center for Advancing Translational Sciences (NCATS).
G9a inh: blocks human histone lysine methyltransferase G9a; Q96KQ7; Potency, µM (doses to about 102 µM), actives largely listed as inhibitors; 350,000 compounds, 8.8% hits; G9a H3K9 monomethylation, AlphaScreen, 2 h; also: nearly all actives have a fitted effect of over 75% in size
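Readings reflect AlphaScreen signal from monomethyl-H3K9 antibody detection. HMT at 20 nM; substrate b-H3K9 500 nM; cofactor SAM 20 uM; 2 h RT reaction; compounds tested as titrations in qHTS with 15 min preincubation.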
Sfp inh: Sfp phosphopantetheinyl transferase inhibition; Q9F4F7; Biochemical Sfp PPTase activity, qHTS; Potency, µM, actives largely listed as inhibitors; 310,000 compounds, 3.5% hits; AID 1490;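 also: the enzyme is Sfp with the accession as filed and its product quenches rhodamine fluorescence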
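After 15 min at room temperature with compound, 15 nM Sfp received 5 uM rhodamine-CoA plus 12.5 uM BHQ-2-ybbR (50 mM Hepes pH 7.6, 10 mM MgCl2). Rate came from the fluorescence difference over 30 min, ex 525/em 598 nm.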
JMJD2A Tudor: inhibitors of human JMJD2A Tudor domain; Potency, µM (titrated, usually from 114 µM), most hits filed as inhibitors; 390,000 compounds, 4.4% hits; O75164; AlphaScreen JMJD2A-Tudor / H3K4me3 peptide binding; also: nearly all actives have a fitted effect of over 50% in size
HP1b binding inh: blocks HP1-beta chromodomain binding to methylated histone tails; AlphaScreen HP1-beta / biotin-H3K9me3 peptide binding; Potency, µM (titrated, usually from 114 µM), usual class: inhibitors; 390,000 compounds, 0.56% hits; also: nearly all actives have a fitted effect of over 70% in size
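HP1-beta protein (50 nM final) preincubated 30 min at room temperature with biotinylated H3(1-18)K9me3 peptide (50 nM) in PBS pH 7.4, 0.01% Tween-20, then compound added for 30 min. AlphaScreen streptavidin donor/nickel chelate acceptor beads (10 ug/mL final), 30 min dark, luminescence read.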
TDP1 inh: inhibitors of human tyrosyl-DNA phosphodiesterase TDP1; recombinant TDP1, AlphaScreen DNA substrate cleavage; Potency, µM (top dose mostly 130 µM), hits mostly inhibitors; 350,000 compounds, 0.28% hits; Q9NUW8; also: nearly all actives have a fitted effect of over 40% in size
Target sequence (Q9NUW8 whole entry, looked up): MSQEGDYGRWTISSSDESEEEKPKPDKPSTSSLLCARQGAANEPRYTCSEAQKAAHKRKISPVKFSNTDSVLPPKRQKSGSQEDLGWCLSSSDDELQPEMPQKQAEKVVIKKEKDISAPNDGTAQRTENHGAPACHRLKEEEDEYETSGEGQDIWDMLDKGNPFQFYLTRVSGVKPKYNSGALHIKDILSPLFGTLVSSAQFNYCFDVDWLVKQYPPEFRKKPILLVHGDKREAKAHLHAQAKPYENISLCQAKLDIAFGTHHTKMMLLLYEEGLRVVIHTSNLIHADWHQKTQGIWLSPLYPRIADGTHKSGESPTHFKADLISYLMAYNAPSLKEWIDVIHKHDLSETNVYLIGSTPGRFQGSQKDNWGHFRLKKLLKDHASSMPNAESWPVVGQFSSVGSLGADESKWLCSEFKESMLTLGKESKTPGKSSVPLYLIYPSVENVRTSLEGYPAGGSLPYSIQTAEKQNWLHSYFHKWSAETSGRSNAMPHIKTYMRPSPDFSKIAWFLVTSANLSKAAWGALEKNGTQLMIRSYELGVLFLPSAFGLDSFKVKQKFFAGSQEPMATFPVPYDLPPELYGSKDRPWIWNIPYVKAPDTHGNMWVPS
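Enzyme-compound mixtures sat 15 min at room temperature, followed by a 5 min reaction with 15 nM final substrate and 10 min with AlphaScreen beads. Recombinant human Tdp1 was used at 1 nM final.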
BAZ2B inh: inhibitors of human BAZ2B bromodomain; Q9UIF8; AlphaScreen BAZ2B-H3K14Ac peptide displacement; Potency, µM (series often up to 114 µM), hits mostly inhibitors; 360,000 compounds, 4.4% hits; also: nearly all actives have a fitted effect of over 60% in size
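Inhibition is scored as reduced AlphaScreen emission. The BAZ2B/b-H3(5-23)K14Ac complex (50 nM each) in PBS pH 7.4, 0.01% Tween-20 meets compound (up to 110 uM) for 30 min at RT before bead addition.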
A number is an active result; 0 = inactive; ? = inconclusive; - = no result given; [ ] = dose if it differs, or a comment. Most compounds without a hit are left out; they make up all but 12% or so of the library. Calls follow the shape of the dose curve; as a rule, active = well fitted curve in the direction sought with a large enough effect; inconclusive = small, poorly fitted or top-dose-only effect, or another doubt; inactive = no such curve, though single readings can be large; an effect the other way counts as inactive or inconclusive.

SMILES	G9a inh	Sfp inh	JMJD2A Tudor	HP1b binding inh	TDP1 inh	BAZ2B inh
Cc1cccc(C2=N[C@@H](Cc3ccccc3)CO2)c1	0	0	-	-	0	-
O=C(Nc1ccc(N2CCCCC2)cc1)C(Cl)c1ccccc1 (stereo not given)	?	?	0	0	0	?
O=C(CNc1cc(S(=O)(=O)N2CCOCC2)ccc1NCC1CCCO1)Nc1ccc(F)c(F)c1 (stereo not given)	?	0	0	0	0	?
Cc1c(NC(=O)COC(=O)COc2ccc(Nc3ccccc3)cc2)c(=O)n(-c2ccccc2)n1C	50.1µM	0	0	0	0	?
CCc1c(C)sc(NC(=S)N2CCN(C(=O)C3CCCO3)CC2)c1C(=O)OC (stereo not given)	50µM	0	?	?	0	?
COc1ccc2oc(CS(=O)c3ccccc3)c(C(=O)O)c2c1 (stereo not given)	0	0	0	0	-	0
O=[N+]([O-])c1ccc(O)c(-c2nn[nH]n2)c1	?	0	3.2µM	?	0	2.8µM
Cn1c(O)c(N=NC(=O)Cn2c(C(F)(F)F)nc3ccccc32)c2ccccc21	0	0	0	0	0	0
COc1ccc(OC)c(Nc2c3ccccc3nc3ccccc23)c1	0[2.33 µM]	0	22µM	?	-	50µM
CCn1ccnc1CN(C)C(=O)c1cc(COc2ccc(OC)c3ccccc23)on1	0	0	50.1µM	?	0	0
O=C(CNC(=O)c1ccccc1F)OCc1nc2ccccc2s1	0	0	0	0	0	0
C=CCn1c(-c2cccc(OC)c2OC)n[nH]c1=S	20µM	0	7.94µM	0	0	0
CCN(CC)S(=O)(=O)c1ccc(C(=O)Nn2cnnc2)cc1	0[2.33 µM]	0	0	0	-	0
CCC(=O)Nc1c(C#N)c2nc3ccccc3nc2n1C1CCCCC1	0[12.7 µM]	0	0	0	0	0
COc1cc2[nH]c3c(=O)n(CCN(C(C)C)C(C)C)cnc3c2cc1OC	79µM	0	0	0	0	0
Nc1cccc2nc3ccccc3cc12	0	0	0	0	0	0
CC1CCC2(CC1)NC(=S)N(c1ccccc1)N2 (stereo not given)	6.3µM	56µM	0	0	0	79µM
Cc1cccc(C(=S)N2CCOCC2)n1	0[12.7 µM]	-	0	0	0	0
CCCOc1ccc(C2C(C(=O)c3cc4ccccc4o3)=C(O)C(=O)N2c2cc(C)on2)cc1OC (stereo not given)	-	0	0	0	0	0
COc1ccc(N2C(=O)CC(NC3CC3)C2=O)cc1 (stereo not given)	0[12.7 µM]	0	0	0	0	0
Cc1ccc(N=Nc2c(N)nn3c(C)cc(C)nc23)cc1	0	0	0	0	0	0
CC(C)OC(=O)c1ccc(N2CCN(c3ccccc3F)CC2)nc1	0	?	0	0	-	0
CCc1ccccc1OCCCCN1CCCCC1	40µM	0	1.8µM	?	0	?
Cc1ccc(/C=N/n2c(-c3ccco3)n[nH]c2=S)s1	1.26µM	?	20µM	0	0	0
C/C(CC(=O)NCc1ccccc1Cl)=N/NC(=O)c1ccccn1	0	0	0	0	-	0
SMILES	G9a inh	Sfp inh	JMJD2A Tudor	HP1b binding inh	TDP1 inh	BAZ2B inh
CCCc1cc(CN2CCOCC2)c(O)c(CN2CCOCC2)c1O	-	-	11µM	25µM	-	-
CCNC(=S)N(CCc1c(C)[nH]c2ccccc12)Cc1cc(OC)c(OC)c(OC)c1	89µM	0	?	0	0	50µM
COc1cc(C(=O)CSc2nccn2C)cc(OC)c1OC	0	0	0	0	0	0
C=CCNC(=O)c1ccc(Cn2c(=S)[nH]c3cc4c(cc3c2=O)OCO4)cc1	0	0	?	0	0	0
COc1ccc(C(=O)Nc2nnc(C3=COCCO3)o2)cc1	0	0	39.8µM	0	0	15.8µM
CCOc1ccc(N=C2NC(=O)S/C2=C\c2ccc(OC)cc2)cc1	?	0	28.2µM	0	0	?
COc1ccc(-c2c(C#Cc3ccsc3)c3ccccc3n2C)cc1	32µM	0	0	0	-	?
Cn1c(=O)c2[nH]c(N=Nc3ccc(N)cc3N)nc2n(C)c1=O	-	?	0	0	-	?
CCn1cc(C(=O)NCc2cccnc2)c2cc(OC)c(OC)cc2c1=O	11µM	0	0	0	0	0
O=[N+]([O-])c1ccc(/C=C/C2=NN(c3ccccc3)C(c3ccco3)C2)o1 (stereo not given)	32µM	0	3.2µM	?	0	32µM
Cc1nnc(N/N=C/c2ccc(-c3ccccc3F)o2)n1N	40µM	45µM	0	0	0	0
CCCc1noc(-c2ccc(N3CCCCC3)c([N+](=O)[O-])c2)n1	0	-	0	0	0	0
COC(=O)c1cc(NC(=O)c2cc(-c3ccc(Cl)cc3)oc2C(F)(F)F)ccc1N1CCOCC1	0	0	0	0	0	0
COc1cccc(/C=N/NC(=O)N/N=C/c2cccc(OC)c2O)c1O	0[0.501 µM]	0	?	0	-	0
COn1c2c(c3c4no[n+]([O-])c4ccc31)CCCC2	0	0	0	0	0	0
CCOc1ccc(C(=O)NCC(c2ccco2)N2CCOCC2)cc1 (stereo not given)	0	-	0	0	0	0
Cc1sc2ncnc(SCC(=O)Nc3ncccc3O)c2c1C	0[12.7 µM]	-	63.1µM	0	-	39.8µM
O=C1c2cccc3cccc(c23)C(=O)N1c1ccc2ncccc2c1	25µM	?	79µM	0	0	?
O=C(COc1ccc(Cl)cc1Cl)NC(=S)N1CCCc2ccccc21	10µM	56.2µM	39.8µM	?	0	79.4µM
COc1cc(/C=C2\SC(=S)N(CCC(=O)Nc3ccc(O)cc3)C2=O)cc(OC)c1OC	0	0	22µM	0	-	0
Cc1ccc(C(=O)N(C)CC(=O)Nc2cccc(C)c2C)o1	0	0	0	0	-	0
Cc1ccc(CN2CCNC(=O)C2CC(=O)NCc2cc(C)n(C)n2)cc1 (stereo not given)	79µM	0	0	0	0	0
COc1cc(/C=C2/SC(=S)N(CC(=O)O)C2=O)ccc1OCC(=O)Nc1ccc(C)c(C)c1	-	0	-	-	13µM	0
O=C1[C@@H]2Cc3c([nH]c4ccccc34)C(c3cccc([N+](=O)[O-])c3)N2C(=O)CN1C1CCN(Cc2ccccc2)CC1 (stereo not given in full)	0[0.501 µM]	0	-	-	-	25.1µM
O=C(O)CNc1nc(-c2ccccc2)nc2c1oc1ccccc12	0	0	0[11.4 µM]	0	0	0
SMILES	G9a inh	Sfp inh	JMJD2A Tudor	HP1b binding inh	TDP1 inh	BAZ2B inh
CCCC(=O)n1nc(-c2cccnc2)nc1NCc1ccccc1	0	0	0	0	0	0
Cc1cccc(C)c1NC(=S)/C(=C(\[O-])c1cccs1)[n+]1ccccc1	7.94µM	?	0	0	0	0
Cc1cc(C(=O)NCc2ccc(C(=O)O)o2)c(C)o1	?	0	22.4µM	?	0	56.2µM
O=C(NNc1ccc(C(F)(F)F)cc1[N+](=O)[O-])c1ccc(NS(=O)(=O)c2ccc(F)cc2)cc1	25.1µM	0	22.4µM	?	0	10µM
Cc1ccc(NC(=O)CSCC(=O)NCc2cccc(C(F)(F)F)c2)cc1	0	-	0	0	0[0.505 µM]	0
COc1ccccc1NC(=O)c1ccc2nsnc2c1	0	0	13µM	0	-	0
Cc1ccc2occ(CC(=O)N3CCN(c4cccc(Cl)c4)CC3)c2c1	0	-	0	0	0	0
COc1ccc(-c2csc3nc(-c4cccnc4)nc(N4CCC(C(N)=O)CC4)c23)cc1OC	?	0	0	0	0	0
COC(=O)c1sc(=S)sc1C(=O)OC	28µM	0	?	?	0	0
